{
  "source": "PubChem BioAssay AID492956",
  "about": "(The Scripps Research Institute Molecular Screening Center, 2010)",
  "note": "The campaign covered roughly 340,000 compounds. About 3,300 (0.97%) were called active. The full list was thinned out, with actives kept by preference. Values without a mark were called inactive.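 How the source made its calls: active means inhibition above the mean over all tested compounds plus 3 SD (cut at about 30% in these data); inactive means the rest.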 Non-standard residues stand in square brackets, D forms with d. Residues, ends and D or L forms follow the SMILES beside them. ξ: configuration not given here. *: point of attachment. Cbz = O=C(OCc1ccccc1)*; ξL = CC(C)CC(N)C(=O)O; ξP = O=C(O)C1CCCN1",
  "data": [
    {"molecular_target": "Platelet-activating factor acetylhydrolase 2, cytoplasmic (Homo sapiens) (UniProt Q99487)", "assay": "inhibition of cytoplasmic PAF acetylhydrolase 2 – biochemical, fluorescence polarization, human, primary screen (AID 492956);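 further: inhibitors block probe labeling of enzyme so polarization drops; 0% = enzyme with DMSO and 100% = wells lacking PAFAH2 protein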", "conditions": "recombinant PAFAH2, FP-rhodamine activity probe, at 3.39 µM, active compounds read high", "values": [
      {"compound": "CC1=NN(c2ccc(Cl)c(C(=O)O)c2)C(=O)/C1=C/c1ccc(-c2ccccc2[N+](=O)[O-])o1", "inhibition": "36.5% (active)"},
      {"compound": "O=[N+]([O-])c1cc(S(=O)(=O)NCCc2ccccn2)ccc1Cl", "inhibition": "4.86%"},
      {"compound": "CN(C)c1ccc2c(=O)[nH][nH]c(=O)c2c1", "inhibition": "0.81%"},
      {"compound": "C/C(=N\\NC(=O)CNc1cccc2ccccc12)c1ccc(Br)s1", "inhibition": "9.68%"},
      {"compound": "Cc1ccc(NC(=O)Cc2nc(COC(=O)C(C)NS(=O)(=O)c3ccc(C)cc3)cs2)cc1", "note": "(configuration not stated)", "inhibition": "67.5% (active)"},
      {"compound": "O=C(COC(=O)CNC(=O)C1CCCCC1)Nc1cccc(F)c1", "inhibition": "-0.43%"},
      {"compound": "O=C(COC(=O)c1c2c(nc3ccccc13)CCCC2)c1ccc(Br)s1", "inhibition": "-8.93%"},
      {"compound": "COc1ccc(C(CC(=O)N2CCN(c3ccccc3)CC2)c2c(O)cc(OC)cc2OC)cc1", "note": "(configuration not stated)", "inhibition": "1.97%"},
      {"compound": "O=C(OCC(=O)c1cccs1)c1ccc([N+](=O)[O-])o1", "inhibition": "-2.46%"},
      {"compound": "COc1ccc(NS(=O)(=O)c2ccc(C)c(C(=O)NCC(c3cccs3)N3CCOCC3)c2)cc1", "note": "(configuration not stated)", "inhibition": "7.05%"},
      {"compound": "COc1cccc2oc(CCc3ccccc3)cc(=O)c12", "inhibition": "6.23%"},
      {"compound": "COC(=O)c1ccc(CN2CCC(CO)(Cc3ccc(OC)cc3)CC2)cc1", "inhibition": "-1.13%"},
      {"compound": "CCC(=O)c1ccc(OCC(=O)OCC(=O)NC2CCCCCC2)cc1", "inhibition": "1.93%"},
      {"compound": "O=C(COC(=O)c1ccc(F)cc1)NCCCc1ccccc1", "inhibition": "21.2%"},
      {"compound": "CCN1CCN(c2ccc(S(=O)(=O)N3CCCCC3)cc2NC(=O)Cc2c(Cl)cccc2Cl)CC1", "inhibition": "12.9%"},
      {"compound": "COc1ccc(C2=NN(c3nc4ccccc4s3)C(=O)C2)cc1", "inhibition": "48.2% (active)"},
      {"compound": "C/C(Cn1nnc2ccccc21)=N\\OC(=O)c1cc(F)c(F)cc1Cl", "inhibition": "75.7% (active)"},
      {"compound": "CC(=O)Nc1ccc(N2C(=O)CCC2=O)cc1C", "inhibition": "-0.05%"},
      {"compound": "CC1CCc2sc(C(=O)N/N=C/C3CCCCC3)cc2C1", "note": "(configuration not stated)", "inhibition": "0.32%"},
      {"compound": "CC(=O)c1c(N2CCN(c3ccc(F)cc3)CC2)nc(=S)n(-c2ccccc2)c1C", "inhibition": "-5.81%"},
      {"compound": "COc1cc(C(=O)NCC2(c3ccccc3)CCCC2)ccc1OC(C)C", "inhibition": "174% (active)"},
      {"compound": "CCOCc1nnc(NC(=O)CCC2CCCCC2)s1", "inhibition": "3.07%"},
      {"compound": "Cc1ccc(Nc2c(F)c(F)c(F)c(F)c2C(=O)O)c(C)c1", "inhibition": "4.36%"},
      {"compound": "COc1cc(NC(=O)COC(=O)c2ccc([N+](=O)[O-])s2)cc(OC)c1OC", "inhibition": "36.9% (active)"},
      {"compound": "Cc1sc(NC(=O)c2ccc3ncsc3c2)c(C(N)=O)c1C", "inhibition": "1.28%"},
      {"compound": "COc1cccc(NC(=O)CN(C)C(=O)/C=C/c2cc(OC)ccc2OC)c1", "inhibition": "1.18%"},
      {"compound": "CC(C)CC(NC(=O)C1CCCN1C(=O)[C@@H](C)NC(=O)OCc1ccccc1)C(=O)NCC(N)=O", "note": "(some centres not stated) (Cbz-[dA][ξP][ξL]G-NH2)", "inhibition": "3.95%"},
      {"compound": "O=C1NN(c2ccccc2)C(=O)/C1=C/c1ccc(-c2cccc(C(=O)O)c2)o1", "inhibition": "24.1%"},
      {"compound": "COc1ccc(/C=C/C(=O)OCC(=O)NCc2cccs2)cc1OC", "inhibition": "49.4% (active)"},
      {"compound": "NC(=O)C1CCN(Cc2nc3c(Br)cc(Br)cc3c(=O)[nH]2)CC1", "inhibition": "-2.66%"},
      {"compound": "CCC1(C)N(O)C(C)(C)C(c2ccc(OC)cc2)=[N+]1[O-]", "note": "(configuration not stated)", "inhibition": "2.06%"},
      {"compound": "N/C(Cc1ccc([N+](=O)[O-])cc1)=N\\OC(=O)C1CCCCC1", "inhibition": "18.1%"},
      {"compound": "COc1cc(/C=C/C(=O)OCC(=O)Nc2cccc(Oc3ccccc3)c2)ccc1O", "inhibition": "64.5% (active)"},
      {"compound": "C=CCN1C2CCCC1CC(NC(=S)Nc1cccc(OC)c1)C2", "note": "(configuration not stated)", "inhibition": "1.32%"},
      {"compound": "CCOC(=O)C1CCCN(Cc2nc(N)nc(Nc3ccc(C)cc3)n2)C1", "note": "(configuration not stated)", "inhibition": "3.45%"},
      {"compound": "N#Cc1nc(COc2ccc(Cl)cc2)oc1N1CCCC1", "inhibition": "-5.85%"},
      {"compound": "CC1(C)C2CCC1(CS(=O)(=O)NCCc1c[nH]c3ccccc13)C(=O)C2", "note": "(configuration not stated)", "inhibition": "4.84%"},
      {"compound": "COc1ccc(CNC(=O)COC(=O)c2sccc2C)cc1OC", "inhibition": "5.02%"},
      {"compound": "Cc1ccc2nc(COc3ccc(N(C)S(=O)(=O)c4ccccc4)cc3)cc(=O)n2c1", "inhibition": "8.78%"},
      {"compound": "N[C@@H](Cc1ccccc1)C(=O)N1CCC(C(=O)NCC(=O)Nc2ccc(F)cc2)CC1", "inhibition": "-5.9%"},
      {"compound": "CCOC(=O)C1=C(C)c2ccccc2OC1(C)C(=O)OCC", "note": "(configuration not stated)", "inhibition": "0.57%"},
      {"compound": "O=S1(=O)C=C(SCCN2CCCC2)c2ccccc21", "inhibition": "6.55%"},
      {"compound": "O=C(COC(=O)c1ccc(Cl)nc1)NCc1ccc2c(c1)OCO2", "inhibition": "5.61%"},
      {"compound": "O=C(COC(=O)c1cc[n+]([O-])cc1)Nc1ccc(Cl)c(C(F)(F)F)c1", "inhibition": "-4.1%"},
      {"compound": "CNN/C(N=Cc1ccc([N+](=O)[O-])s1)=N\\S(=O)(=O)c1cc(C)c(Cl)cc1SCc1ccccc1", "inhibition": "5.01%"},
      {"compound": "Cc1cccc(C)c1NC(=O)CN1C(=O)C(C)Oc2ccccc21", "note": "(configuration not stated)", "inhibition": "4.2%"},
      {"compound": "CC(=O)NC(CC(=O)Nc1nccs1)c1ccccc1", "note": "(configuration not stated)", "inhibition": "0.3%"},
      {"compound": "Cc1ccc(C(=O)NCC(=O)OCC(=O)NC2CCCCCCC2)cc1", "inhibition": "-6.95%"},
      {"compound": "O=C1C(=O)N(CCCO)C(c2ccccc2)/C1=C(\\O)c1ccc(Br)cc1", "note": "(configuration not stated)", "inhibition": "2.68%"},
      {"compound": "CCC1C(C#N)=C(SC)NC2=C1C(=O)CC(C)(C)C2", "note": "(configuration not stated)", "inhibition": "-6.12%"},
      {"compound": "C/C(=N\\OCC(=O)Nc1ccc(Br)cc1)c1cccs1", "inhibition": "-0.72%"},
      {"compound": "Cc1cc(C)cc(NC(=O)c2cccc(NC(=O)C3C4CC5OC(=O)C3C5C4)c2)c1", "note": "(configuration not stated)", "inhibition": "6.12%"},
      {"compound": "CCOc1cccc(/C=N/N2C(=O)CSC2=S)c1O", "inhibition": "21.4%"},
      {"compound": "COc1ccc(Cc2nc3ccc(C(=O)N4CCC(N(C)C)C4)cc3o2)cc1", "note": "(configuration not stated)", "inhibition": "1.02%"},
      {"compound": "CCN(CC)CCCC(C)n1c2nc(=O)[nH]c(=O)c-2nc2cc(Cl)ccc21", "note": "(configuration not stated)", "inhibition": "38.8% (active)"},
      {"compound": "COc1ccc(OC)c(/C=N/NC(=O)c2ccc[n+](CC(=O)c3ccccc3)c2)c1", "inhibition": "-2.42%"},
      {"compound": "C=CCOc1ccc(C(=O)Nc2ccccc2C(=O)N2CCCC2)cc1", "inhibition": "7.79%"}
    ]}
  ]
}
